# Assay results as given in PubChem BioAssay.
# Calls of active or inactive are those of the source.
# Test: HepG2 liver cancer cell viability effects, profiling panel, resazurin fluorescence, 24 h, PK04 Diversity Set (AID 1172); further: test concentration not given here
# Conditions: higher = more signal
row,Structure (SMILES),z-score
1,COc1cc2c(cc1OC)CN(C(=O)[C@@H]1[C@H]3C(=O)O[C@H](c4ccccc4)[C@H](c4ccccc4)N3[C@H](c3ccc(O)cc3)[C@@]13C(=O)Nc1ccccc13)CC2,-0.313
2,O=C(NC1CC1)[C@@H]1c2ccccc2C(=O)N(Cc2ccccc2Cl)[C@H]1c1ccc(CO)cc1,0.382
3,O=C1c2ccccc2[C@](Cc2ccccc2I)(C(=O)NCC(F)(F)F)[C@H](c2ccc(CO)cc2)N1Cc1ccccc1Cl,1.08
4,Cc1ccc(S[C@]2(C(=O)O)CC(=O)N(C(C)C)[C@@H]2c2ccc(CO)cc2I)cc1,0.975
5,COc1ccc(C#Cc2ccc3c(c2)[C@]2(C(=O)N3)[C@H](C(=O)NC[C@H](O)c3ccccc3)[C@H]3C(=O)O[C@H](c4ccccc4)[C@H](c4ccccc4)N3[C@@H]2c2ccc(O)cc2)cc1,-0.475
6,COC(=O)[C@@]1(Cc2ccc(F)cc2)[C@H]2c3cc(C(=O)N4CCCC4)n(Cc4ccc(S(C)(=O)=O)cc4)c3C[C@H]2CN1C(=O)c1ccccc1,-0.608
7,O=C1C2C=CC(C(O)c3cccc4ccccc34)N(Nc3ccccc3F)C2C(=O)N1c1ccccc1 (stereo not drawn),0.0332
8,CCCC[C@@H]1C[C@H]1[C@@H](NC(=O)c1ccco1)c1ccccc1C(F)(F)F,-0.153
9,CC(C)NC(=O)[C@@]1(c2ccc([N+](=O)[O-])cc2)CC(=O)N(C2CCCCC2)[C@@H]1c1ccc(CO)cc1I,-0.752
10,C=CCOC(=O)[C@H]1[C@@H]2C(=O)O[C@@H](c3ccccc3)[C@@H](c3ccccc3)N2[C@@H](c2ccc(OCCOC(=O)[C@H]3C[C@H]4C(=O)N[C@@H](CCCCNC(C)=O)C(=O)N4[C@H]3c3ccc(O)cc3)cc2)[C@]12C(=O)Nc1ccc(I)cc12,0.452
11,Cc1ccc(S[C@]2(C(=O)NC3CC3)CC(=O)N(Cc3ccccc3)[C@@H]2c2ccc(CO)cc2I)cc1,0.417
12,CC1CC/C=C\[C@H]2OC34C=CCN(C(C)(C)C)C(=O)[C@H]3N(CCO)C(=O)[C@@H]4C2C(=O)O1 (stereo partly drawn),0.488
13,C=CCC(OC(C)=O)[C@@H]1[C@@H](N(Cc2ccc(-c3ccccc3)cc2)C(=O)Cc2ccc(OC)cc2)c2cc(OCCCO)ccc2N1C(=O)Cc1ccc2ccccc2c1 (stereo partly drawn),-0.978
14,COC(=O)C(CC#Cc1ccc2c(c1)[C@]1(C(=O)N2)[C@H](C(=O)Nc2nc3ccccc3s2)[C@H]2C(=O)O[C@H](c3ccccc3)[C@H](c3ccccc3)N2[C@@H]1c1ccc(O)cc1)C(=O)OC,0.793
15,O=C1C[C@@](C(=O)NCCN2CCOCC2)(c2ccc([N+](=O)[O-])cc2)[C@@H](c2ccc(CO)cc2I)N1CC12CC3CC(CC(C3)C1)C2,-5.11
16,CCCCCN1CC=CC23O[C@@H]4C=CCCOC(=O)C4[C@H]2C(=O)N(CCCCCO)[C@@H]3C1=O (stereo partly drawn),0.476
17,COCCCNC(=O)[C@@H]1c2ccccc2C(=O)N(Cc2ccccc2Cl)[C@H]1c1ccc(CO)cc1,-0.378
18,C=C(CCCC)/C(=C/C[C@@H](OC(C)=O)c1ccc(OCCO)cc1)c1cnc2ccccc2c1,0.54
19,COc1ccc(CCNC(=O)[C@@]2(Sc3ccc(C)cc3)CC(=O)N(C(C)C)[C@@H]2c2ccc(CO)cc2I)cc1,0.104
20,CCCC[C@@H]1C[C@H]1[C@@H](NC(=O)c1cccs1)c1ccc(-c2ccccc2)cc1,1.13
21,CN(C)CCCCCCNC(=O)[C@H]1C[C@H]2C(=O)N[C@@H](CCCCN)C(=O)N2[C@H]1c1cccc(OCCO)c1,-0.0616
22,C=C(C)[C@@H]1CC=C(C(O)C2C=CC3C(=O)N(c4ccccc4)C(=O)C3N2Nc2ccccc2)CC1 (stereo partly drawn),-0.126
23,COCCOC(=O)N1C(=O)[C@@]2(c3cc(C#CCC(C(=O)OC)C(=O)OC)ccc31)[C@H](c1ccccc1OCCO)N1[C@H](c3ccccc3)[C@H](c3ccccc3)OC(=O)[C@H]1[C@@H]2C(=O)NC[C@H](O)c1ccccc1,-0.326

# Test: basal S. cerevisiae growth modulation, no modifier, primary screen, OD600, strain BY4716, 24 h, basal condition (AID 1173)
# Conditions: OD600, 24 h, higher = more signal, called active from +8 up or from −8 down
row,Structure (SMILES),z-score
1,CCCC[C@@H]1C[C@H]1[C@@H](NC(=O)c1ccco1)c1ccc(-c2ccccc2)cc1,1.22 (inactive)
2,O=C1O[C@@H](c2ccccc2)[C@@H](c2ccccc2)N2[C@@H](c3ccccc3OCCO)[C@]3(C(=O)Nc4ccc(C#CC5=CCCCC5)cc43)[C@@H](C(=O)N3CCCCCCC3)[C@H]12,0.98 (inactive)
3,O=C1NC(=O)C2C1C=CC(C(O)c1cccs1)N2Nc1ccc(Cl)cc1Cl (stereo not drawn),-6.97 (inactive)
4,COC(=O)[C@]1(CCC(=O)OC(C)(C)C)N=C(c2ccc(OCCCO)cc2)O[C@@H]1c1ccccc1CN=[N+]=[N-],1.01 (inactive)
5,COc1ccc(C(=O)Nc2ccc(CN3C(=O)[C@]4(O[C@H](CCO)[C@@H]([Si](C)(C)c5ccc(OC)cc5)[C@@H]4C)c4ccccc43)cc2)cc1,-3.84 (inactive)
6,CC1(C)C2C=C(C(O)C3C=CC4C(=O)NC(=O)C4N3Nc3ccc(Cl)cc3Cl)C[C@@H]1C2 (stereo partly drawn),-7.58 (inactive)
7,C=C(COC)C(=O)CC[C@@H](OC(C)=O)c1ccc(CO)o1,0.227 (inactive)
8,COC(=O)c1c(CC[C@@H](CO)NC(=O)NCCn2cc(C3(O)CCCC3)nn2)oc(C(C)=O)c1C(=O)OC,-0.394 (inactive)
9,C=C(C(=O)CC[C@@H](OC(=O)c1cccnc1)c1ccccc1OCCO)C(C)C,-1.51 (inactive)
10,CCOC(=O)C[C@H]1[C@H](OC(=O)c2ccc(C(=O)c3ccccc3)cc2)[C@@H](NC(=O)c2ccccc2)c2cc(OCCCO)ccc2N1C(=O)c1ccc2ccccc2n1,0.47 (inactive)
11,COc1cc(NN2C(C(O)c3ccco3)C=CC3C(=O)N(c4ccccc4)C(=O)C32)cc(OC)c1OC (stereo not drawn),1.58 (inactive)
12,COCCCNC(=O)[C@@]1(C)c2ccccc2C(=O)N(C(C)C)[C@H]1c1ccc(CO)cc1,0.836 (inactive)
13,COc1cc2c(cc1OC)CN(C(=O)[C@@H]1[C@H]3C(=O)O[C@H](c4ccccc4)[C@H](c4ccccc4)N3[C@H](c3ccc(O)cc3)[C@@]13C(=O)Nc1ccccc13)CC2,-0.128 (inactive)
14,O=C(NC1CC1)[C@@H]1c2ccccc2C(=O)N(Cc2ccccc2Cl)[C@H]1c1ccc(CO)cc1,-2.09 (inactive)
15,O=C1c2ccccc2[C@](Cc2ccccc2I)(C(=O)NCC(F)(F)F)[C@H](c2ccc(CO)cc2)N1Cc1ccccc1Cl,-1.32 (inactive)
16,Cc1ccc(S[C@]2(C(=O)O)CC(=O)N(C(C)C)[C@@H]2c2ccc(CO)cc2I)cc1,-4.89 (inactive)
17,COc1ccc(C#Cc2ccc3c(c2)[C@]2(C(=O)N3)[C@H](C(=O)NC[C@H](O)c3ccccc3)[C@H]3C(=O)O[C@H](c4ccccc4)[C@H](c4ccccc4)N3[C@@H]2c2ccc(O)cc2)cc1,-0.26 (inactive)
18,COC(=O)[C@@]1(Cc2ccc(F)cc2)[C@H]2c3cc(C(=O)N4CCCC4)n(Cc4ccc(S(C)(=O)=O)cc4)c3C[C@H]2CN1C(=O)c1ccccc1,1.01 (inactive)

row,Structure (SMILES),z-score
1,O=C1C2C=CC(C(O)c3cccc4ccccc34)N(Nc3ccccc3F)C2C(=O)N1c1ccccc1 (stereo not drawn),-0.103 (inactive)
2,CCCC[C@@H]1C[C@H]1[C@@H](NC(=O)c1ccco1)c1ccccc1C(F)(F)F,1.67 (inactive)
3,CC(C)NC(=O)[C@@]1(c2ccc([N+](=O)[O-])cc2)CC(=O)N(C2CCCCC2)[C@@H]1c1ccc(CO)cc1I,-0.148 (inactive)
4,C=CCOC(=O)[C@H]1[C@@H]2C(=O)O[C@@H](c3ccccc3)[C@@H](c3ccccc3)N2[C@@H](c2ccc(OCCOC(=O)[C@H]3C[C@H]4C(=O)N[C@@H](CCCCNC(C)=O)C(=O)N4[C@H]3c3ccc(O)cc3)cc2)[C@]12C(=O)Nc1ccc(I)cc12,-0.371 (inactive)
5,Cc1ccc(S[C@]2(C(=O)NC3CC3)CC(=O)N(Cc3ccccc3)[C@@H]2c2ccc(CO)cc2I)cc1,-3.23 (inactive)
6,CC1CC/C=C\[C@H]2OC34C=CCN(C(C)(C)C)C(=O)[C@H]3N(CCO)C(=O)[C@@H]4C2C(=O)O1 (stereo partly drawn),-0.68 (inactive)
7,C=CCC(OC(C)=O)[C@@H]1[C@@H](N(Cc2ccc(-c3ccccc3)cc2)C(=O)Cc2ccc(OC)cc2)c2cc(OCCCO)ccc2N1C(=O)Cc1ccc2ccccc2c1 (stereo partly drawn),-0.34 (inactive)
8,COC(=O)C(CC#Cc1ccc2c(c1)[C@]1(C(=O)N2)[C@H](C(=O)Nc2nc3ccccc3s2)[C@H]2C(=O)O[C@H](c3ccccc3)[C@H](c3ccccc3)N2[C@@H]1c1ccc(O)cc1)C(=O)OC,-0.0312 (inactive)
9,O=C1C[C@@](C(=O)NCCN2CCOCC2)(c2ccc([N+](=O)[O-])cc2)[C@@H](c2ccc(CO)cc2I)N1CC12CC3CC(CC(C3)C1)C2,-12.9 (active)
10,CCCCCN1CC=CC23O[C@@H]4C=CCCOC(=O)C4[C@H]2C(=O)N(CCCCCO)[C@@H]3C1=O (stereo partly drawn),0.388 (inactive)
11,COCCCNC(=O)[C@@H]1c2ccccc2C(=O)N(Cc2ccccc2Cl)[C@H]1c1ccc(CO)cc1,-0.259 (inactive)
12,C=C(CCCC)/C(=C/C[C@@H](OC(C)=O)c1ccc(OCCO)cc1)c1cnc2ccccc2c1,-0.845 (inactive)
13,COc1ccc(CCNC(=O)[C@@]2(Sc3ccc(C)cc3)CC(=O)N(C(C)C)[C@@H]2c2ccc(CO)cc2I)cc1,-1.77 (inactive)
14,CCCC[C@@H]1C[C@H]1[C@@H](NC(=O)c1cccs1)c1ccc(-c2ccccc2)cc1,0.748 (inactive)
15,CN(C)CCCCCCNC(=O)[C@H]1C[C@H]2C(=O)N[C@@H](CCCCN)C(=O)N2[C@H]1c1cccc(OCCO)c1,-1.69 (inactive)
16,C=C(C)[C@@H]1CC=C(C(O)C2C=CC3C(=O)N(c4ccccc4)C(=O)C3N2Nc2ccccc2)CC1 (stereo partly drawn),-1.81 (inactive)
17,COCCOC(=O)N1C(=O)[C@@]2(c3cc(C#CCC(C(=O)OC)C(=O)OC)ccc31)[C@H](c1ccccc1OCCO)N1[C@H](c3ccccc3)[C@H](c3ccccc3)OC(=O)[C@H]1[C@@H]2C(=O)NC[C@H](O)c1ccccc1,1.67 (inactive)
